# According to PubChem BioAssay (NCI):
# About 79,000 compounds went through this panel and 15% of them were active in at least one assay; those are over-represented in the sample as a whole. Values without a mark were called inactive. Calls of active or inactive are those of the source. Cut-off read from the data, not from the text of the source: active = growth inhibition above about 70%; inactive = the rest.
# Experiments:
# [1] = NCI Yeast Anticancer Drug Screen. Data for the sgs1 strain (AID 173);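 note: 0% = growth of vehicle-only control cultures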; details: S. cerevisiae sgs1 mutant, hits give high values
# In short: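 Read-out: yeast growth inhibition relative to vehicle controls, following compound exposure of a strain with a defined DNA repair/cell cycle alteration.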
# [2] = NCI Yeast Anticancer Drug Screen. Data for the mlh1 rad18 strain (AID 175); details: S. cerevisiae mlh1 rad18 strain growth inhibition, hits give high values
# In short: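 Yeast w/ defined DNA-repair lesions; compound exposure; growth vs vehicle controls → % inhibition.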
# [3] = NCI Yeast Anticancer Drug Screen. Data for the rad18 strain (AID 177); details: S. cerevisiae rad18 mutant growth inhibition, hits give high values
# In short: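 Readout: growth inhibition vs vehicle controls. Cells: genetically altered yeast strain, DNA repair defect.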
# [4] = NCI Yeast Anticancer Drug Screen. Data for the rad52 strain (AID 147);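 note: 0% = growth of vehicle-treated control cultures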; details: S. cerevisiae rad52 mutant growth inhibition, hits give high values
# In short: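 Read-out: growth inhibition versus vehicle-treated controls. Cells were a DNA repair-deficient yeast strain treated with compounds.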
# [5] = NCI Yeast Anticancer Drug Screen. Data for the wt1 strain (AID 149);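 note: 0% = growth of vehicle-treated wt1 cultures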; details: S. cerevisiae wt1 strain (SPY 50644) growth inhibition, hits give high values
# In short: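 Vehicle-normalised growth inhibition; strain wt1; compound exposure.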
# [6] = NCI Yeast Anticancer Drug Screen. Data for the mgt1 strain (AID 153); details: S. cerevisiae mgt1 mutant growth inhibition, hits give high values
# In short: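 mgt1 yeast grown with test compound; read-out is growth inhibition versus vehicle-treated cultures.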
# [7] = NCI Yeast Anticancer Drug Screen. Data for the rad50 strain (AID 155);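 note: 0% = growth of vehicle-only cultures of the same strain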; details: S. cerevisiae rad50 strain growth inhibition, hits give high values
# In short: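 A DNA repair-deficient yeast mutant serves as the test organism; compound-induced growth inhibition is calculated against vehicle-treated cells.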
# [8] = NCI Yeast Anticancer Drug Screen. Data for the mec2-1 strain (AID 157); details: S. cerevisiae mec2-1 strain, hits give high values
# In short: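 Yeast mec2-1 mutant treated with compound. Readout: growth inhibition vs vehicle controls.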
# [9] = NCI Yeast Anticancer Drug Screen. Data for the rad14 strain (AID 159);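 note: 0% = growth of vehicle-treated control cultures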; details: S. cerevisiae rad14 strain growth inhibition, hits give high values
# In short: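 Vehicle-treated cultures served as the baseline for growth inhibition of a DNA repair-mutant yeast strain exposed to each compound.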
# [10] = NCI Yeast Anticancer Drug Screen. Data for the sgs1 mgt1 strain (AID 161);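 note: 0% = growth of cultures given vehicle only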; details: S. cerevisiae sgs1 mgt1 strain, hits give high values
# In short: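 Inhibition of yeast growth, normalised to vehicle-treated controls, is reported for a strain bearing genetic alterations in DNA damage repair.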
# [11] = NCI Yeast Anticancer Drug Screen. Data for the CLN2oe strain (AID 163);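 note: 0% = growth of vehicle-only control cultures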; details: S. cerevisiae CLN2oe strain, hits give high values
# In short: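 Read-out: yeast growth inhibition, expressed relative to vehicle-only controls. The strain bears an engineered cell-cycle alteration.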
# [12] = NCI Yeast Anticancer Drug Screen. Data for the bub3 strain (AID 167); details: S. cerevisiae bub3 mutant strain, hits give high values
# In short: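 Inhibition values come from growth of compound-treated mutant yeast normalised to vehicle-treated controls.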
# [13] = NCI Yeast Anticancer Drug Screen. Data for the wt2 strain (AID 169);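 note: 0% = growth of vehicle-treated yeast cultures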; details: S. cerevisiae wt2 strain growth inhibition, hits give high values
# In short: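 Read-out: growth inhibition versus vehicle-treated control cultures after compound exposure of the yeast strain.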
# [14] = NCI Yeast Anticancer Drug Screen. Data for the mlh1 strain (AID 171);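 note: 0% = growth of vehicle-treated control cultures of the same strain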; details: S. cerevisiae mlh1 strain growth inhibition, hits give high values
# In short: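 Read-out: growth inhibition versus vehicle controls. Strain: engineered yeast with a defined DNA repair or cell cycle defect, compound-treated.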
# [15] = at 5.0 µM (retest, dose inferred, filed as 0.5)
# [16] = at 50.0 µM (retest, dose inferred, filed as 5.0)
compound,measurement,setting,value
Cc1ccc(NC(Nc2ccc(C)cc2C)=C(C(Cl)=C(Cl)Cl)[N+](=O)[O-])c(C)c1,growth inhibition,[1]; at 33.0 µM,99% (active)
same,growth inhibition,[1]; at 100.0 µM,93% (active)
same,growth inhibition,[2]; [15],96% (active)
same,growth inhibition,[2]; [16],98% (active)
same,growth inhibition,[2]; at 50.0 µM,98.3% (active)
same,growth inhibition,[3]; at 1.2 µM,2%
same,growth inhibition,[3]; at 3.7 µM,7%
same,growth inhibition,[3]; at 11.0 µM,72% (active)
same,growth inhibition,[3]; at 33.0 µM,99% (active)
same,growth inhibition,[3]; at 100.0 µM,92% (active)
C/C(=N/NC(=S)Nc1ccccc1C)c1ccccn1,growth inhibition,[4]; at 1.2 µM,2%
same,growth inhibition,[4]; at 3.7 µM,9%
same,growth inhibition,[4]; at 11.0 µM,15%
same,growth inhibition,[4]; at 33.0 µM,17%
same,growth inhibition,[4]; at 100.0 µM,7%
same,growth inhibition,[5]; at 1.2 µM,-11%
same,growth inhibition,[5]; at 3.7 µM,-10%
same,growth inhibition,[5]; at 11.0 µM,-9%
same,growth inhibition,[5]; at 33.0 µM,-10%
same,growth inhibition,[5]; at 100.0 µM,-8%
same,growth inhibition,[6]; at 1.2 µM,-6%
same,growth inhibition,[6]; at 3.7 µM,-10%
same,growth inhibition,[6]; at 11.0 µM,4%
same,growth inhibition,[6]; at 33.0 µM,-22%
same,growth inhibition,[6]; at 100.0 µM,-5%
same,growth inhibition,[7]; at 1.2 µM,1%
same,growth inhibition,[7]; at 3.7 µM,5%
same,growth inhibition,[7]; [15],9%
same,growth inhibition,[7]; at 11.0 µM,-9%
same,growth inhibition,[7]; at 33.0 µM,7%
same,growth inhibition,[7]; [16],12%
same,growth inhibition,[7]; at 50.0 µM,78% (active)
same,growth inhibition,[7]; at 100.0 µM,5%
same,growth inhibition,[8]; at 1.2 µM,-3%
same,growth inhibition,[8]; at 3.7 µM,-10%
same,growth inhibition,[8]; [15],-40%
same,growth inhibition,[8]; at 11.0 µM,-9%
same,growth inhibition,[8]; at 33.0 µM,-9%
same,growth inhibition,[8]; [16],1%
same,growth inhibition,[8]; at 50.0 µM,47%
same,growth inhibition,[8]; at 100.0 µM,-6%
same,growth inhibition,[9]; at 1.2 µM,-11%
same,growth inhibition,[9]; at 3.7 µM,-11%
same,growth inhibition,[9]; at 11.0 µM,-11%
same,growth inhibition,[9]; at 33.0 µM,-14%
same,growth inhibition,[9]; at 100.0 µM,-6%
same,growth inhibition,[10]; [15],-35%
same,growth inhibition,[10]; [16],15%
same,growth inhibition,[10]; at 50.0 µM,79.8% (active)
same,growth inhibition,[11]; at 1.2 µM,-8%
same,growth inhibition,[11]; at 3.7 µM,-6%
same,growth inhibition,[11]; at 11.0 µM,-9%
same,growth inhibition,[11]; at 33.0 µM,-11%
same,growth inhibition,[11]; at 100.0 µM,-11%
same,growth inhibition,[12]; at 1.2 µM,-7%
same,growth inhibition,[12]; at 3.7 µM,1%
same,growth inhibition,[12]; [15],-32%
same,growth inhibition,[12]; at 11.0 µM,4%
same,growth inhibition,[12]; at 33.0 µM,-2%
same,growth inhibition,[12]; [16],57%
same,growth inhibition,[12]; at 50.0 µM,65%
same,growth inhibition,[12]; at 100.0 µM,-9%
same,growth inhibition,[13]; at 1.2 µM,-6%
same,growth inhibition,[13]; at 3.7 µM,-6%
same,growth inhibition,[13]; at 11.0 µM,-5%
same,growth inhibition,[13]; at 33.0 µM,-5%
same,growth inhibition,[13]; at 100.0 µM,-5%
same,growth inhibition,[14]; at 1.2 µM,-6%
same,growth inhibition,[14]; at 3.7 µM,-7%
same,growth inhibition,[14]; at 11.0 µM,-5%
same,growth inhibition,[14]; at 33.0 µM,-9%
same,growth inhibition,[14]; at 100.0 µM,-6%
same,growth inhibition,[2]; [15],-15%
same,growth inhibition,[2]; [16],-1%
same,growth inhibition,[2]; at 50.0 µM,86.5% (active)
same,growth inhibition,[3]; at 1.2 µM,0%
same,growth inhibition,[3]; at 3.7 µM,3%
same,growth inhibition,[3]; at 11.0 µM,3%
same,growth inhibition,[3]; at 33.0 µM,-17%
same,growth inhibition,[3]; at 100.0 µM,-4%
